The text below walks through data of PubChem BioAssay AID751 (NMMLSC, 2007).

Molecules are shown by their SMILES. Hit rate of the full screen: of about 24,000 compounds, about 40 (0.2%) were called active.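 The calls were made as follows: active = inhibition of disassembly above about 33% (limit read from the data); inconclusive = likely self-fluorescent, control bead median signal at least 40; inactive = the rest.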 The list comes from a sample in which actives are over-represented; it also holds similar structures and randomly drawn compounds.

This experiment relates to 26S proteasome (yeast, GFP-tagged, ATP-dependent disassembly). In words: inhibitors of ATP-driven 26S proteasome dissociation, primary screen, biochemical, bead-based flow cytometry, GFP-tagged proteasome (AID 751).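 Also: plate controls were ATP control with full disassembly for no effect and ATP-gamma-S intact proteasomes for full effect; higher percent means more bead fluorescence retained so stronger block of disassembly.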 Conditions: anti-FLAG beads, hits give high values, concentration not given here. A general note: A flow cytometer gives signals particle by particle.
Turning to `COc1ccc(OC)c(N=Cc2c(O)[nH]c3ccccc23)c1`, the inhibition of disassembly was 25.8% (inactive).

Consider `CCCCOC(=O)Nc1nccs1`, for which the inhibition of disassembly is 0.85% (inactive).

For `CC(C)CNC(=O)c1cc(-c2ccc(Br)cc2)on1`, the inhibition of disassembly was -0.25% (inactive).

For the compound `N#CCCn1ncc2ccccc21`, the inhibition of disassembly was -0.94% (inactive).

For `CCC(C(=O)Nc1ncccn1)(C(F)(F)F)C(F)(F)F`, the inhibition of disassembly was -0.33% (inactive).

For the compound `COc1ccc(OC)c(NC(=O)CC(Cc2ccccc2OC)C(=O)O)c1` (stereo unspecified), the inhibition of disassembly was -1.04% (inactive).

Consider `Fc1ccc2nc(N3CCCCC3)sc2c1`, for which the inhibition of disassembly was 0.07% (inactive).

As to `COc1ccc2c(c1)CCc1c(C(=O)N3CCCC3)noc1-2`, the inhibition of disassembly was -0.25% (inactive).

As to `CCOc1cc(S(=O)(=O)NCc2ccc3c(c2)OCO3)ccc1F`, the inhibition of disassembly is -0.11% (inactive).

As to `COc1ccc(CCNC(=O)c2ccc3c(c2)NC(=O)C(N2CCOCC2)S3)cc1OC` (stereo unspecified), the inhibition of disassembly is 7.35% (inactive).

As to `Cc1c2cn[nH]c(=O)c2c(C)n1Cc1ccc(F)cc1`, the inhibition of disassembly was 2.63% (inactive).

With `Cc1c2cnn(-c3ccccc3)c(=O)c2c(C)n1CCCC(=O)N1CCN(C)CC1`, the inhibition of disassembly is 0.62% (inactive).

With `O=C(Nc1nsc(-c2ccccc2)n1)c1ccncc1`, the inhibition of disassembly is -0.11% (inactive).

As for `CN(C)CCCNC(=O)c1ccc2[nH]c3ccccc3c2c1`, the inhibition of disassembly was -0.71% (inactive).

Consider `O=C(CCCCn1c(=O)[nH]c2ccccc2c1=O)NCc1ccc2c(c1)OCO2`, for which the inhibition of disassembly is 1.45% (inactive).

Consider `CCc1nnc(NC(=O)CCC(=O)O)s1`, for which the inhibition of disassembly was -0.71% (inactive).

Turning to `Cc1ccc(C(c2sc3nc(C)nn3c2O)N2CCN(c3ccccc3)CC2)cc1` (stereo unspecified), the inhibition of disassembly was -0.53% (inactive).

For the compound `C=CCn1c(COc2ccccc2F)nnc1SCC(=O)N1CC(=O)Nc2ccccc21`, the inhibition of disassembly is -0.82% (inactive).

On to `CCOc1cc2[nH]c(=S)n(CCCN3CCCC3=O)c(=O)c2cc1OCC`, for which the inhibition of disassembly was -0.66% (inactive).

Turning to `C=CCOc1ccc(C2/C(=C(\O)c3c(C)[nH]c(C(=O)OC)c3C)C(=O)C(=O)N2CCN(C)C)cc1` (stereo unspecified), the inhibition of disassembly is -2.37% (inactive).

`CCCn1nnc2sc3c(c2c1=O)CCC(C)C3` (stereo unspecified): the inhibition of disassembly was -0.93% (inactive).

As to `Cc1ccccc1N1CC(c2nc3ccccc3[nH]2)CC1=O` (stereo unspecified), the inhibition of disassembly is 2.43% (inactive).

For `CNC(=O)c1ccc2nc(NC(C)=O)sc2c1`, the inhibition of disassembly was 3.41% (inactive).

Regarding `Cc1nonc1NC(=O)c1ccccc1Br`, the inhibition of disassembly was -2.02% (inactive).

With `Nc1nonc1C(=O)NCCc1ccccc1`, the inhibition of disassembly was -0.31% (inactive).

Turning to `CC(=O)Nc1ccc(S(=O)(=O)N2CCC(N(C)CCC(C)C)CC2)cc1`, the inhibition of disassembly is 0.37% (inactive).

Regarding `O=C(CN1C(=O)COc2ccccc21)NCCN1CCc2ccccc2C1`, the inhibition of disassembly is -0.95% (inactive).

With `COc1ccccc1CNC(=O)CCCn1c(=O)c2ccccc2n(CC(=O)NC2CCCC2)c1=O`, the inhibition of disassembly is -1.05% (inactive).

As to `CCOC(=O)C1CCCN(C(=O)Cn2ncc3c(=O)oc4ccc(C)cc4c32)C1` (stereo unspecified), the inhibition of disassembly was -1.55% (inactive).

With `O=C(CCCN1C(=O)C2C3C=CC(C3)C2C1=O)N1CCN(c2ccccc2)CC1` (stereo unspecified), the inhibition of disassembly is -1.14% (inactive).

Turning to `COc1ccc(CN(C(=O)c2cccs2)c2nccs2)cc1OC`, the inhibition of disassembly is 0.76% (inactive).

As to `CCOc1ccc(N(CC(=O)NCc2ccc(OC)cc2)S(=O)(=O)c2c(C)noc2C)cc1`, the inhibition of disassembly was -1.57% (inactive).

For the compound `CCOc1cc2c(cc1OCC)C(C(=O)O)C(c1ccc(OC)c(O)c1)N(C)C2=O` (stereo unspecified), the inhibition of disassembly is 0.12% (inactive).

Turning to `Cc1cc(C(=O)NCCCc2ccccc2)no1`, the inhibition of disassembly is 0.81% (inactive).

On to `COC(=O)c1oc2ccc(Br)cc2c1NC(C)=O`, for which the inhibition of disassembly was 0.425% (inactive).

As to `CCN(CC)S(=O)(=O)c1ccc(NC(=O)CN(c2cccc(F)c2)S(C)(=O)=O)cc1`, the inhibition of disassembly is 2.21% (inactive).

Regarding `O=c1c2[nH]c3ccc(Cl)cc3c2ncn1Cc1ccccn1`, the inhibition of disassembly was -0.64% (inactive).

Take `COc1ccc(N2C(=O)C3CCCN3C2c2cc(OC)c(OC)cc2OC)cc1` (stereo unspecified): the inhibition of disassembly is 1.25% (inactive).

In the case of `CC(c1nnc(SCC(=O)Nc2sccc2C#N)n1-c1ccc(Cl)cc1)N(C)C` (stereo unspecified), the inhibition of disassembly was 0.73% (inactive).

As to `C#CCN1C(=O)C(O)(CC(=O)c2cc(OC)ccc2OC)c2ccccc21` (stereo unspecified), the inhibition of disassembly is -0.27% (inactive).

As to `Cc1noc(/C=C/N(C)C)c1S(=O)(=O)N1CCCC(C(=O)NCc2ccco2)C1` (stereo unspecified), the inhibition of disassembly is -7.75% (inactive).

Regarding `COc1ccc(CCNC(=O)c2cc(-c3ccc4c(c3)OCO4)on2)cc1OC`, the inhibition of disassembly was -0.34% (inactive).

For `CCn1ncc(C2=NOC(C(=O)Nc3ccccc3C(=O)OC)C2)c1C` (stereo unspecified), the inhibition of disassembly is 0.71% (inactive).

On to `CCC1Oc2ccc(Cl)cc2N(CC(=O)O)C1=O` (stereo unspecified), for which the inhibition of disassembly was -0.77% (inactive).

For the compound `CCOc1ccc(C2C(C(=O)NC)=C(C)Nc3nc4ccccc4n32)cc1OC` (stereo unspecified), the inhibition of disassembly is -0.82% (inactive).

For the compound `CCCCC(=O)Nc1cc(C)c2c(=O)oc3ccccc3c2n1`, the inhibition of disassembly is -3.04% (inactive).

Take `Cn1c(C(=O)NCCN2CCc3ccccc3C2)cc2c(=O)[nH]c3ccccc3c21`: the inhibition of disassembly is -0.79% (inactive).

Consider `Fc1ccccc1C(c1nnnn1Cc1ccc2c(c1)OCO2)N1CCN(Cc2ccccc2)CC1` (stereo unspecified), for which the inhibition of disassembly is -0.69% (inactive).

On to `Cc1nnc(SCC(=O)N(C(C)C)C(C)C)nc1C`, for which the inhibition of disassembly was 0.76% (inactive).

Consider `COc1ccc(C(=O)N(CCN2CCOCC2)CC(=O)NC2CCCC2)cc1OC`, for which the inhibition of disassembly was 1% (inactive).

For `CCOc1ccc(OCC)c(NC(=O)C(NS(=O)(=O)c2ccc3c(c2)oc(=O)n3C)C(C)C)c1` (stereo unspecified), the inhibition of disassembly was -0.66% (inactive).

For the compound `O=C(Cn1nnc(-c2ccc(CN3CCOCC3)cc2)n1)NC1CCCCC1`, the inhibition of disassembly is 0.56% (inactive).

Regarding `Cc1cc(=O)n2nc(N3CCCC(C(=O)NCCC4=CCCCC4)C3)sc2n1` (stereo unspecified), the inhibition of disassembly is -1.75% (inactive).

Regarding `O=C(CN1CCN(c2ccccc2F)CC1)c1ccc2c(c1)OCO2`, the inhibition of disassembly is -0.87% (inactive).

For the compound `CCOC(=O)N1CCC(NC(=O)CN2C(=O)COc3ccc(C(C)(C)C)cc32)CC1`, the inhibition of disassembly was -0.61% (inactive).

On to `Cc1ncn(C23CC4CC(CC(O)(C4)C2)C3)n1`, for which the inhibition of disassembly is -1.21% (inactive).

`O=C(c1ccc2c(c1)N(Cc1ccc(F)cc1)C(=O)CS2)N1CCOCC1`: the inhibition of disassembly is 3.05% (inactive).

For `COc1ccc(C2C3=C(OC(C)=O)c4ccccc4C3=Nc3c2c(=O)n(C)c(=O)n3C)cc1` (stereo unspecified), the inhibition of disassembly is -0.28% (inactive).

Turning to `Cc1cc(C(=O)O)c(S(C)(=O)=O)s1`, the inhibition of disassembly is -0.75% (inactive).

For the compound `Cc1nnc(SCCCn2c(N3CCCCC3)nc3c2c(=O)[nH]c(=O)n3C)s1`, the inhibition of disassembly is -3.02% (inactive).

On to `CC(C(=O)N1CCOCC1)N1c2cccc3cccc(c23)S1(=O)=O` (stereo unspecified), for which the inhibition of disassembly was -0.85% (inactive).

Consider `COc1ccc(CN2CN(C(C)C)CSC2=S)cc1`, for which the inhibition of disassembly was -0.35% (inactive).

`CCS(=O)(=O)N1CCC(C(=O)N2CCN(c3ccccc3)CC2)CC1`: the inhibition of disassembly was 0.05% (inactive).

Take `CCCCN(CC)C(=O)CN(C)S(=O)(=O)c1cccc2nsnc12`: the inhibition of disassembly is -0.83% (inactive).

For `Fc1ccc2nc(Nc3nc4c(s3)CCCC4)sc2c1`, the inhibition of disassembly is 96.9% (active).

Turning to `CCOC(=O)N1CCC(Nc2c(NCCCN3CCN(c4ccc(OC)cc4)CC3)c(=O)c2=O)CC1`, the inhibition of disassembly is 1.14% (inactive).

As to `O=C(C(NS(=O)(=O)c1cccc2nsnc12)c1ccccc1)N1CCN(c2ccccn2)CC1` (stereo unspecified), the inhibition of disassembly was 0.34% (inactive).

In the case of `CCN(c1ccc2c(c1)OCO2)S(=O)(=O)c1cc(Br)cc2c1N(C(=O)C1CC1)CC2`, the inhibition of disassembly was 28.9% (active).

Turning to `COc1ccc(N2C(=O)CCC(C(=O)N(C)C3CCCCC3)C2c2ccc(OC)c(OC)c2)cc1` (stereo unspecified), the inhibition of disassembly was -1.19% (inactive).

Take `Nc1nonc1-c1nc2ccccc2n1CCC(=O)O`: the inhibition of disassembly was 1.19% (inactive).

On to `CCN(CCCNC(=O)C1CCN(S(=O)(=O)c2cnc[nH]2)CC1)c1ccccc1`, for which the inhibition of disassembly was 0.49% (inactive).

Regarding `COc1ccc(C2C(C(=O)Nc3ccccc3OC)=C(C)Nc3nnnn32)c(OC)c1` (stereo unspecified), the inhibition of disassembly is -0.27% (inactive).

As to `CCSc1nc2c(c(=O)[nH]1)C(c1cccnc1)C(C(=O)OC(C)C)=C(C)N2` (stereo unspecified), the inhibition of disassembly is 0.035% (inactive).

`Cc1cccc2c1N(CC(=O)OC(C)C)C(=O)C2=O`: the inhibition of disassembly is 1.8% (inactive).

`CC(C)C1N=C2c3ccccc3N=C(SCC(=O)c3ccc(O)c(O)c3)N2C1=O` (stereo unspecified): the inhibition of disassembly was -7.17% (inactive).

With `O=C1c2cccnc2C(=O)N1Cc1cccs1`, the inhibition of disassembly is -1.73% (inactive).

For `O=C(Cc1nn[nH]n1)NCCC1=CCCCC1`, the inhibition of disassembly is 3.56% (inactive).

As to `CC(=O)Nc1cc2ccc(OC(C)=O)cc2oc1=O`, the inhibition of disassembly is 0.02% (inactive).

For `CCn1cc(C(=O)N2CCN(C3CCCCC3)CC2)c2cc(OC)c(OC)cc2c1=O`, the inhibition of disassembly is -1.25% (inactive).

Turning to `CCOC(=O)Cn1c(=O)oc2cc(S(=O)(=O)NCC3CCCO3)ccc21` (stereo unspecified), the inhibition of disassembly was -1.43% (inactive).

Turning to `COc1ccccc1C(=O)NCCn1cc(SCC(=O)NCc2ccco2)c2ccccc21`, the inhibition of disassembly was 0.52% (inactive).

Consider `CNC(=O)Nc1cc(C(C)(C)C)no1`, for which the inhibition of disassembly is -0.8% (inactive).

For the compound `Cc1ccsc1C(C(=O)NC1CCCCC1)N(C(=O)Cc1cccs1)C1CC1` (stereo unspecified), the inhibition of disassembly is 1.54% (inactive).

`CCOCCc1c(O)nc(SCC(=O)NCc2ccco2)[nH]c1=O`: the inhibition of disassembly is -2.18% (inactive).

Take `O=C(Nc1c2c(nn1-c1ccc(F)cc1)CS(=O)C2)C12CC3CC(CC(C3)C1)C2` (stereo unspecified): the inhibition of disassembly was -2.52% (inactive).

Take `CCOC(=O)Cc1csc(NC(=O)CN(C)S(=O)(=O)c2ccc3c(c2)CCC(=O)N3)n1`: the inhibition of disassembly is 0.365% (inactive).

With `Brc1cnc(N2CCCC2)nc1N1CCCCC1`, the inhibition of disassembly was -0.98% (inactive).

For `CCCCc1nc2c(=O)[nH]c3ccccc3c2o1`, the inhibition of disassembly is 0.25% (inactive).

For the compound `Cc1ccc(N(C(=O)CC2NC(=O)NC2=O)C2(C(=O)NC3CCCC3)CCCCC2)cc1` (stereo unspecified), the inhibition of disassembly was -0.11% (inactive).

Regarding `CCOC(=O)C1C(=O)C=C(c2ccc(OC)cc2)CC1c1ccco1` (stereo unspecified), the inhibition of disassembly was -0.2% (inactive).

As to `CC(=O)NC1CC2CCCC(C1)N2CC(=O)Nc1ccccc1` (stereo unspecified), the inhibition of disassembly was -0.95% (inactive).

As to `CCn1c(SCC(=O)Nc2nccs2)nnc1-c1ccncc1`, the inhibition of disassembly was 1.46% (inactive).

For `Cc1oc(-c2ccccc2F)nc1CS(=O)(=O)CC(=O)NCCCN(C)C1CCCCC1`, the inhibition of disassembly is -0.8% (inactive).

For the compound `COc1ccc(Cn2nnc3c(=O)[nH]c(C4CCN(C(=O)c5ccccc5Cl)CC4)nc32)cc1`, the inhibition of disassembly is -0.42% (inactive).

In the case of `Cc1nc2sc(C(c3ccco3)N3CCC4(CC3)OCCO4)c(O)n2n1` (stereo unspecified), the inhibition of disassembly is -1.33% (inactive).

Take `COc1ccc(CC(=O)Nc2c3c(nn2-c2cccc(Cl)c2)CS(=O)C3)cc1` (stereo unspecified): the inhibition of disassembly was -0.575% (inactive).
